PMC5540273 (PLoS ONE, 2017)

Tested on: T1, MEK5
T1 construct: gene MAP2K5
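Further: kd values determined as follow-up on hits from a single-replicate KINOMEscan panel screen.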

SMILES	Kd
COc1cc2ncn(-c3cc(OCCCc4ccccc4)c(C(N)=O)s3)c2cc1OC [GSK205189]	280 nM
COc1cc2ncn(-c3cc(OCc4ccc(S(C)(=O)=O)cc4)c(C(N)=O)s3)c2cc1OC [GW869979]	470 nM
COc1cc2ncn(-c3cc(OCc4ccncc4Br)c(C(N)=O)s3)c2cc1OC [GW854278]	78 nM
Nc1nccc2scc(-c3ccc4c(c3)CCN4C(=O)Cc3ccccc3)c12 [GSK2576924]	530 nM
COc1cc2nccc(Nc3ccc(OCc4ccc(NC(C)=O)cc4)cc3)c2cc1OC.Cl [GW440135]	52 nM
Cc1ccc(Oc2ccc(Nc3ncnc4cc[nH]c34)cc2C)cn1	9 nM
COc1cc2nccc(Nc3cccc(Oc4ccccc4)c3)c2cc1OC.Cl [GW284543]	11 nM
COc1cc2ncn(-c3cc(OCc4ccncc4)c(C(N)=O)s3)c2cc1OC [GSK336313]	670 nM
COc1cc(Nc2nccc(N3CCC(NC(=O)C4COc5ccccc5O4)C3)n2)cc(OC)c1OC (centres unmarked) [GSK1379761]	180 nM
Nc1n[nH]c2ncc(-c3ccccc3)cc12 [SB-517081]	660 nM
COc1cccc(-n2cnc3c(N)ncnc32)c1 [SKF-97416]	1300 nM

Tested on: MYLK2

SMILES	Kd
O=C(Nc1n[nH]c2cc(-c3ccccc3F)ccc12)C1CC1 [SB-733371]	110 nM
O=C(Nc1n[nH]c2nc(-c3ccccc3)c(Br)cc12)C1CC1 [SB-708998]	60 nM
O=C(Nc1n[nH]c2nc(-c3ccccc3)c(Cl)cc12)C1CC1 [SB-734909]	150 nM
